Assay results as given in ChEMBL document CHEMBL3988442, “University of Dundee, Small-Polar-MMV Screening Library” (2021).
Screen size: about 69,000 compounds; about 950 (1.4%) showed an effect of 50% or more. This excerpt belongs to a sample that is enriched for strong results.

What follows are compounds tested on Mycobacterium tuberculosis (assay: Cornell M. t heat shock assay; also: in the data most compounds retested in dose-response had high values).
Type: functional, organism-based
Parameters: dose or concentration left out as unconfirmed
In the case of `Cn1cc(N2CC3(CCN(Cc4nccs4)CC3)OCC2=O)cn1.O=C(O)C(F)(F)F`, the “Percent Effect” value was -26.5%. With `Cc1cccc(CN2CCC3(CC2)CN(c2cnn(C)c2)C(=O)CO3)n1.O=C(O)C(F)(F)F` the “Percent Effect” value was -22.92%. With `O=C(O)C(F)(F)F.O=C(O)C(F)(F)F.O=C1CC(c2ccncc2)C2(CCN(CC3CC3)CC2)N1` (stereo not given) the “Percent Effect” value was -16.85%. For `O=C(O)CCCC(=O)N1CCC(c2noc3cc(F)ccc23)CC1`, the “Percent Effect” value was 20.09%. In the case of `CCOCCCNC(=O)c1cn(C(C)(C)C)c2ncccc12`, the “Percent Effect” value was 48.73%. For `COCCN(CCOC)Cc1nc2c(cnn2C)c(=O)[nH]1`, the “Percent Effect” value was -10.64%. In the case of `CC1c2ncc(Cn3cccn3)n2CCN1Cc1cccnc1.O=C(O)C(F)(F)F.O=C(O)C(F)(F)F` (stereo not given), the “Percent Effect” value was -18.15%. In the case of `Cc1nc(NC2CCCC2)c2c(n1)c(C)nn2C`, the “Percent Effect” value was 15.85%. `O=C(O)C(F)(F)F.O=C(O)C(F)(F)F.O=C1COC2(CCN(CC3CCOCC3)CC2)CN1Cc1ccccn1` was tested, and the “Percent Effect” value was -24.93%. For `CCC1=N[C@@]2(CC[C@@H]3CN(Cc4ccccc4C)C[C@@H]32)C(=O)N1C.O=C(O)C(F)(F)F`, the “Percent Effect” value was -3.912%. In the case of `CCOCCOC(C)C(=O)Nc1nccn1Cc1ccccc1` (stereo not given), the “Percent Effect” value was 28.47%. In the case of `COc1ccccc1C(=O)N1CCNCC1C(N)=O.Cl` (stereo not given), the “Percent Effect” value was 5.705%. For `CN(Cc1ncc(C(C)(C)C)o1)CC1CCCN1c1cccnn1` (stereo not given), the “Percent Effect” value was 66%. `COCCN1C[C@@H]2CN(Cc3ccc(C)s3)CCC[C@]2(C(=O)O)C1.O=C(O)C(F)(F)F.O=C(O)C(F)(F)F` was tested, and the “Percent Effect” value was -29.4%. With `CCOC(=O)N1CC(=O)N(CCc2ccccc2)CC(O)C1` (stereo not given) the “Percent Effect” value was 15.03%. With `CCN(CC)Cc1ccc(C(=O)N2CCN(CC(C)O)CC2)o1` (stereo not given) the “Percent Effect” value was 61.39%. With `Br.Cc1ccc(C(=O)CN(C2=NCCCCC2)c2ccccc2)cc1` the “Percent Effect” value was 26.5%. In the case of `Cc1nc2ccccc2nc1CN1CCCCC1Cn1cncn1` (stereo not given), the “Percent Effect” value was 12.5%. With `NCC1CCC2(CCN(C(=O)c3ccccn3)CC2)CO1.O=C(O)C(F)(F)F.O=C(O)C(F)(F)F` (stereo not given) the “Percent Effect” value was 3.829%. In the case of `CN(C)S(=O)(=O)N1CCO[C@H]2[C@H](Oc3cccnc3)CC[C@@H]21.O=C(O)C(F)(F)F`, the “Percent Effect” value was -23.12%. For `COc1ccc(CC(=O)NCC(O)c2sccc2C)cc1OC` (stereo not given), the “Percent Effect” value was 0.2606%. With `Cn1cc(N2CC3(CCN(CC4CCC4)CC3)OCC2=O)cn1.O=C(O)C(F)(F)F` the “Percent Effect” value was 10.75%. For `CCC(C)NC(=O)CS(=O)(=O)Cc1ccccc1Cl` (stereo not given), the “Percent Effect” value was -5.393%. `Cc1nc(CN2C(=O)CCC23CCN(Cc2ccco2)CC3)cs1` was tested, and the “Percent Effect” value was 5.099%. In the case of `CO[C@H]1CCN(C(=O)c2ccsc2)[C@@H]2CN(CC3CC3)C[C@H]12.O=C(O)C(F)(F)F`, the “Percent Effect” value was -4.831%. In the case of `Fc1cnc(N2CCO[C@H]3[C@H](OCCN4CCCC4)CC[C@@H]32)nc1.O=C(O)C(F)(F)F`, the “Percent Effect” value was -1.217%. For `Cc1cc(NCCc2cnccn2)nc(-c2ccccc2O)n1`, the “Percent Effect” value was 15.98%. In the case of `COCC(=O)N1CCC(C)(c2cc(O)[nH]n2)CC1`, the “Percent Effect” value was 53.15%. In the case of `CSCCC1c2nc[nH]c2CCN1Cc1cc(Cl)ccc1O` (stereo not given), the “Percent Effect” value was 106.2%. For `O=C(O)C(F)(F)F.O=C([C@@H]1CCO[C@@H]2CCN(Cc3ccc(F)cc3)C[C@H]21)N1CCCCO1`, the “Percent Effect” value was -25.18%. `O=C1C(CS(=O)(=O)Nc2ccccc2)=NC(=O)n2cccc21` was tested, and the “Percent Effect” value was -27.85%. For `CCn1cc2c(n1)C(COC)CN(C(=O)c1ccccn1)C2` (stereo not given), the “Percent Effect” value was -31.72%. In the case of `c1nc(N2CCOC(Cn3cncn3)C2)c2sccc2n1` (stereo not given), the “Percent Effect” value was -23.67%. For `Cc1nc(C)n(CC2CCCN(CC(=O)Nc3nnc(C)s3)C2)n1` (stereo not given), the “Percent Effect” value was -28.96%. `CCN(CC)CC1CN(Cc2cccc(C#N)c2)Cc2nccn2C1.O=C(O)C(F)(F)F.O=C(O)C(F)(F)F` (stereo not given) was tested, and the “Percent Effect” value was -22.76%. For `COc1cc(CNCC(O)c2cccc(F)c2)cc2c1OCO2.Cl` (stereo not given), the “Percent Effect” value was -9.248%. `CCc1[nH]c2c(CNc3nccc(N)n3)cc(C)cc2c1C` was tested, and the “Percent Effect” value was 83.04%. `Cc1ccc(CN2CC[C@H](c3nnc(COc4ccc(F)cc4)o3)C2)o1` was tested, and the “Percent Effect” value was 102.2%. For `Cc1sc2nc(CCN)nc(N3CCS(=O)(=O)CC3)c2c1C`, the “Percent Effect” value was 12.97%. With `CCOC(=O)c1c(NC(=O)CN2CCN(C(C)=O)CC2)sc(C)c1C` the “Percent Effect” value was -7.801%. `Cc1nccc(C2CCCCN2Cc2ccccc2)n1` (stereo not given) was tested, and the “Percent Effect” value was -13.8%. `CCN1CC(C)(C)CN(C(=O)CCc2ccccc2)CC1=O` was tested, and the “Percent Effect” value was 22.76%. For `COCCC(=O)N1CCC(c2cncc(Oc3cccnc3)n2)CC1`, the “Percent Effect” value was 51.38%. With `Cc1nc(N2CCCC2)nc2c1CCN(Cc1ccsc1)CC2.O=C(O)C(F)(F)F` the “Percent Effect” value was 100.4%. For `CCc1nc(CNCC2CCCN2c2cccnn2)cs1` (stereo not given), the “Percent Effect” value was 0.6291%.
